# Source: publication PMC11062922 (Nature Chemical Biology, 2023)
# Read-outs that look alike come from different tables or passages of the source.
# How the values were obtained:
# Design in all cases: species or system human, MV4-11 + K-562 + COLO205 + SK-N-BE2 + OVCAR-8
# ADCK3 = conditions: read-out: apparent Kd, n = 1
# ADCK1 = conditions: read-out: apparent Kd, compound concentrations: 100 nM and 1000 nM (sheet 'Samples'), n = 1
# CAMK4 = conditions: read-out: apparent Kd; compound concentrations: 100 nM and 1000 nM (sheet 'Samples'), CATDS: 0.15107138054909999; n = 1
# FLT3 = conditions: read-out: apparent Kd; compound concentrations: 100 nM and 1000 nM (sheet 'Samples'), CATDS: 0.830735386752396; n = 1
# MAP2K2 = conditions: read-out: apparent Kd; compound concentrations: 100 nM and 1000 nM (sheet 'Samples'), CATDS: 0.139234608718731; n = 1
# PDGFRB = conditions: read-out: apparent Kd, n = 1
# AKT1 = conditions: read-out: apparent Kd; compound concentrations: 100 nM and 1000 nM (sheet 'Samples'), CATDS: 0.39563035574495098; n = 1
# ADRBK1 = conditions: read-out: apparent Kd; compound concentrations:100 nM and 1000 nM (sheet 'Samples'); n = 1
# MAPK11 = conditions: read-out: apparent Kd; compound concentrations:100 nM and 1000 nM (sheet 'Samples'); n = 1
# MAPKAPK2 = conditions: read-out: apparent Kd; compound concentrations:100 nM and 1000 nM (sheet 'Samples'); n = 1
# BMPR2 = conditions: read-out: apparent Kd; compound concentrations: 100 nM and 1000 nM (sheet 'Samples'), CATDS: 0.122163431962668; n = 1
# CSNK1A1 = conditions: read-out: apparent Kd; compound concentrations: 100 nM and 1000 nM (sheet 'Samples'), CATDS: 0.24698540566434601; n = 1
# CSNK1D = conditions: read-out: apparent Kd; compound concentrations: 100 nM and 1000 nM (sheet 'Samples'), CATDS: 0.25978966817559301; n = 1
# CSNK1E = conditions: read-out: apparent Kd; compound concentrations: 100 nM and 1000 nM (sheet 'Samples'), CATDS: 0.174355768455381; n = 1
# PKN2 = conditions: read-out: apparent Kd; compound concentrations: 100 nM and 1000 nM (sheet 'Samples'), CATDS: 0.12366746425094501; n = 1
# ARAF = conditions: read-out: apparent Kd; compound concentrations: 100 nM and 1000 nM (sheet 'Samples'), CATDS: 0.31382782577056201; n = 1
# PIK3CB = conditions: read-out: apparent Kd; compound concentrations: 100 nM and 1000 nM (sheet 'Samples'), CATDS: 0.29308113927572399; n = 1
# ATM = conditions: read-out: apparent Kd, compound concentrations: 100 nM and 1000 nM (sheet 'Samples'), n = 1
# CDC42BPG = conditions: read-out: apparent Kd; compound concentrations: 100 nM and 1000 nM (sheet 'Samples'), CATDS: 7.3873319351317801E-2; n = 1
# CDKL5 = conditions: read-out: apparent Kd; compound concentrations: 100 nM and 1000 nM (sheet 'Samples'), CATDS: 0.103192047261391; n = 1
# CLK1 = conditions: read-out: apparent Kd; compound concentrations: 100 nM and 1000 nM (sheet 'Samples'), CATDS: 0.10181470937503199; n = 1
# CLK2 = conditions: read-out: apparent Kd; compound concentrations: 100 nM and 1000 nM (sheet 'Samples'), CATDS: 0.42234286586488101; n = 1
# CLK4 = conditions: read-out: apparent Kd; compound concentrations: 100 nM and 1000 nM (sheet 'Samples'), CATDS: 0.12045713212899201; n = 1
# PIK3CD = conditions: read-out: apparent Kd; compound concentrations: 100 nM and 1000 nM (sheet 'Samples'), CATDS: 0.16747258598029099; n = 1
# PRKAG2 = conditions: read-out: apparent Kd; compound concentrations: 100 nM and 1000 nM (sheet 'Samples'), CATDS: 7.6138264702913502E-2; n = 1
# AKT2 = conditions: read-out: apparent Kd; compound concentrations:100 nM and 1000 nM (sheet 'Samples'); n = 1
# CDK17 = conditions: read-out: apparent Kd; compound concentrations:100 nM and 1000 nM (sheet 'Samples'); n = 1
# CIT = conditions: read-out: apparent Kd; compound concentrations:100 nM and 1000 nM (sheet 'Samples'); n = 1
# DCTPP1 = conditions: read-out: apparent Kd; compound concentrations:100 nM and 1000 nM (sheet 'Samples'); n = 1
# EPHA1 = conditions: read-out: apparent Kd; compound concentrations:100 nM and 1000 nM (sheet 'Samples'); n = 1
# EPHB6 = conditions: read-out: apparent Kd; compound concentrations:100 nM and 1000 nM (sheet 'Samples'); n = 1
# ERBB3 = conditions: read-out: apparent Kd; compound concentrations:100 nM and 1000 nM (sheet 'Samples'); n = 1
# ERN2 = conditions: read-out: apparent Kd; compound concentrations:100 nM and 1000 nM (sheet 'Samples'); n = 1
# IGF1R = conditions: read-out: apparent Kd; compound concentrations:100 nM and 1000 nM (sheet 'Samples'); n = 1
# JAK2 = conditions: read-out: apparent Kd; compound concentrations:100 nM and 1000 nM (sheet 'Samples'); n = 1
# MELK = conditions: read-out: apparent Kd; compound concentrations:100 nM and 1000 nM (sheet 'Samples'); n = 1
# PYGL = conditions: read-out: apparent Kd; compound concentrations:100 nM and 1000 nM (sheet 'Samples'); n = 1
# RIOK2 = conditions: read-out: apparent Kd; compound concentrations:100 nM and 1000 nM (sheet 'Samples'); n = 1
# TTN = conditions: read-out: apparent Kd; compound concentrations:100 nM and 1000 nM (sheet 'Samples'); n = 1
# [1] = compound concentrations:100 nM and 1000 nM (sheet 'Samples')
structure (smiles),measurement,setting,value
O=C(Nc1cccc(-c2nn3ncccc3c2-c2ccnc(Nc3cccc(C(F)(F)F)c3)n2)c1)c1c(F)cccc1F [GSK299495A],potency estimated from few doses,"ADCK3; compound concentrations: 100 nM and 1000 nM (sheet 'Samples'), CATDS: 1",0.233 µM
COc1cc(Nc2ncc(-c3ccccc3)o2)cc(OC)c1 [GW631581B],potency estimated from few doses,ADCK1; CATDS: 0.14545775949077999,1.65 µM
same,potency estimated from few doses,CAMK4,1.41 µM
same,potency estimated from few doses,FLT3,0.00816 µM
same,potency estimated from few doses,MAP2K2,2.01 µM
same,potency estimated from few doses,"PDGFRB; compound concentrations: 100 nM and 1000 nM (sheet 'Samples'), CATDS: 0.32052418925239901",0.0854 µM
FC(F)(F)c1ccc(-c2nn3ncccc3c2-c2ccnc(Nc3ccc(Cl)c(C(F)(F)F)c3)n2)cc1 [GW829350X],potency estimated from few doses,"ADCK3; compound concentrations: 100 nM and 1000 nM (sheet 'Samples'), CATDS: 0.67916876553854699",0.727 µM
same,potency estimated from few doses,AKT1,2.35 µM
CNC(=O)c1ccc(C)c(-n2c(C)cc(OCc3ccc(F)cc3F)c(Br)c2=O)c1 [PFE-PKIS_41],potency estimated from few doses,ADCK3; [1],1.26 µM
same,potency estimated from few doses,ADRBK1,1.49 µM
same,potency estimated from few doses,MAPK11,0.0347 µM
same,potency estimated from few doses,MAPKAPK2,0.0233 µM
Cc1cc(C)c2c(n1)sc1c(N)ncnc12 [RO4241967-000],potency estimated from few doses,"ADCK3; compound concentrations: 100 nM and 1000 nM (sheet 'Samples'), CATDS: 0.164080926877189",0.987 µM
same,potency estimated from few doses,BMPR2,2.21 µM
same,potency estimated from few doses,CSNK1A1,0.453 µM
same,potency estimated from few doses,CSNK1D,0.417 µM
same,potency estimated from few doses,CSNK1E,0.864 µM
same,potency estimated from few doses,PKN2,2.12 µM
N#Cc1c(C(=O)c2ccccc2)cnn1-c1ccccc1 [RO1150868-000],potency estimated from few doses,"ADCK3; compound concentrations: 100 nM and 1000 nM (sheet 'Samples'), CATDS: 0.41640381160796702",0.51 µM
same,potency estimated from few doses,ARAF,0.875 µM
same,potency estimated from few doses,PIK3CB,1.02 µM
CCOc1ccc2c(-c3ccnc(Nc4cccc(C(F)(F)F)c4)n3)cnn2n1 [GW811761X],potency estimated from few doses,ADCK1; CATDS: 8.5431360664487602E-2,1.14 µM
same,potency estimated from few doses,ATM; CATDS: 0.154535696206207,0.257 µM
same,potency estimated from few doses,CDC42BPG,2.02 µM
same,potency estimated from few doses,CDKL5,0.644 µM
same,potency estimated from few doses,CLK1,0.667 µM
same,potency estimated from few doses,CLK2,0.0498 µM
same,potency estimated from few doses,CLK4,0.438 µM
same,potency estimated from few doses,PIK3CD,0.22 µM
same,potency estimated from few doses,PRKAG2,1.76 µM
CNc1nc(-c2ccc3c(N)n[nH]c3c2)cc(N2C[C@@H](C(=O)NC3CCCCC3)CC[C@H]2C)n1 [GSK2334470],potency estimated from few doses,ADCK3; [1],1.18 µM
same,potency estimated from few doses,AKT2,1.57 µM
same,potency estimated from few doses,CDK17,2.13 µM
same,potency estimated from few doses,CIT,1.43 µM
same,potency estimated from few doses,DCTPP1,1.89 µM
same,potency estimated from few doses,EPHA1,0.845 µM
same,potency estimated from few doses,EPHB6,1.84 µM
same,potency estimated from few doses,ERBB3,1.36 µM
same,potency estimated from few doses,ERN2,1.44 µM
same,potency estimated from few doses,IGF1R,2.36 µM
same,potency estimated from few doses,JAK2,0.47 µM
same,potency estimated from few doses,MELK,1.64 µM
same,potency estimated from few doses,PDGFRB; [1],1.95 µM
same,potency estimated from few doses,PYGL,2.02 µM
same,potency estimated from few doses,RIOK2,2.11 µM
same,potency estimated from few doses,TTN,0.945 µM
COc1ccc(CNC(=O)c2ccc(-c3cc(-c4nnc(C)o4)ccc3C)cc2)cc1 [GW701032X],potency estimated from few doses,"ADCK3; compound concentrations: 100 nM and 1000 nM (sheet 'Samples'), CATDS: 0.40395097893739401",0.731 µM
same,potency estimated from few doses,ATM; CATDS: 0.655973384718888,0.26 µM
